Bioassay records (PubChem BioAssay)
The list is not random: actives were taken first. Their share in the collection is about 2.9%.
SNCA expr inh – Primary qHTS assay for inhibitors of alpha-synuclein gene (SNCA) expression | AID 1671194, 2021 | HEK-293 SNCA-luciferase knock-in, luminescence, 24 h | Potency, µM (doses to about 57.2 µM), for the others: at the top dose activity change, negative = inhibition, actives largely listed as inhibitors | actives 0.17% (n = 140,000);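 note: potency is the fitted concentration of half-maximal effect; plate controls were DMSO cells for no effect and cell-free wells for full effect; nearly all actives have a fitted effect of over 45% in size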
KDM5B inh – Primary screen for KDM5B Histone Demethylases FDH-coupled qHTS; Lysine-specific demethylase 5B (Homo sapiens), Q9UGL1; KDM5B demethylase, FDH-coupled NADH fluorescence (FDH is formaldehyde dehydrogenase); Potency, µM (highest dose often 57.7 µM), actives largely listed as inhibitors; actives 2.6% (n = 220,000); AID 1347165, 2019; note: potency is the fitted concentration of half-maximal effect; 0% is about no effect; nearly all actives have a fitted effect of over 70% in size
Target sequence (Q9UGL1 whole entry, looked up): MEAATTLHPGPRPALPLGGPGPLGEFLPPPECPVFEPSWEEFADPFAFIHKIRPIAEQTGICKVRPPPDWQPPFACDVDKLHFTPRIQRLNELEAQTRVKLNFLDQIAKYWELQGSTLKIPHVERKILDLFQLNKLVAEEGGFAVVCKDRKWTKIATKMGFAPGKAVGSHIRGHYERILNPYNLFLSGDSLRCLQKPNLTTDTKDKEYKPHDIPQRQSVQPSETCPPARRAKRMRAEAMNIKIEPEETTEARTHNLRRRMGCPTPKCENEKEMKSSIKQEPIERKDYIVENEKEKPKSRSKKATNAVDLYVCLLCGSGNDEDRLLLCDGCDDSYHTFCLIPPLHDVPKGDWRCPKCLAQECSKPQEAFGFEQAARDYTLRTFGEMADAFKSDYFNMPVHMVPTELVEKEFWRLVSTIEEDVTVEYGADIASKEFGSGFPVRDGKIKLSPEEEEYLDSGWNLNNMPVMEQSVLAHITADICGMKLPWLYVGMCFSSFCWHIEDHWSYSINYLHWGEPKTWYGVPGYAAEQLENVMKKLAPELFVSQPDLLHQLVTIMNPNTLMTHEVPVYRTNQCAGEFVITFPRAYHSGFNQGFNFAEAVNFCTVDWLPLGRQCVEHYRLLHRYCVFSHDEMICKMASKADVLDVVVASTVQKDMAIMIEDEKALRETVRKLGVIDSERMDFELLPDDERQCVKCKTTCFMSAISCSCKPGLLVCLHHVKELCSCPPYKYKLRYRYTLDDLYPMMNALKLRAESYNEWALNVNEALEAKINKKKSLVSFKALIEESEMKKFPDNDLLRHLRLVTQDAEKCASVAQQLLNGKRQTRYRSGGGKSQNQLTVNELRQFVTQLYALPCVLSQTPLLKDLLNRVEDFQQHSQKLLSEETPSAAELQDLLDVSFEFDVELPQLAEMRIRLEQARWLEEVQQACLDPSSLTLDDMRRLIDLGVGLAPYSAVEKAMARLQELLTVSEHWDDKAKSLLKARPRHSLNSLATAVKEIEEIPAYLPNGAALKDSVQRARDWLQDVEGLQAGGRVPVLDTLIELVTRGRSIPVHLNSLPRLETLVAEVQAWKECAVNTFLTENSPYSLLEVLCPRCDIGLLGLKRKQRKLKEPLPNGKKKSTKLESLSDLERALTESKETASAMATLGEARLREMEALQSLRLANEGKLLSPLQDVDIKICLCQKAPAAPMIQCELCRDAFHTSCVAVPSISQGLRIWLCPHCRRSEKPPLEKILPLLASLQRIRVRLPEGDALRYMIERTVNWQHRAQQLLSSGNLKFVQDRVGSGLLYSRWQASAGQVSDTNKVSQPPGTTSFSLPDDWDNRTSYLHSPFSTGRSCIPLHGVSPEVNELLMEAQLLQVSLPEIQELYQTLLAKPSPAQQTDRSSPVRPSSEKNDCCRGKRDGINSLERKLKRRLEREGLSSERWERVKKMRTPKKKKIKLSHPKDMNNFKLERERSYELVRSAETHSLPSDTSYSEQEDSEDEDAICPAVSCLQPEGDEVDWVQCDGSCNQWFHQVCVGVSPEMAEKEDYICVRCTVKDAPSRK
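KDM5BΔAP (200 nM final) in 50 mM HEPES pH 7.5, 0.01% Tween-20 was preincubated 10 min at RT with compound over a concentration range. Substrate mix (H3K4me3 12.5 µM, α-KG 25 µM, Fe²⁺, ascorbate, NAD⁺, FDH) was added, and NADH fluorescence change over 30 min gave dose-response curves.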
IP6K1 inh – Primary qHTS assay for small molecule inhibitors of Inositol hexaphosphate kinase 1 (IP6K1); actives 0.81% (n = 140,000); IP6K1 kinase, ADP-Glo luminescence, 2 h; stronger effect = lower value; AID 1645851, 2021; Inositol hexakisphosphate kinase 1 (Homo sapiens), Q92551; activity change, % (series mostly up to about 58 µM); in the data active = activity change below about -25%; note: % is set by controls: 0 for no effect and ±100 for the full control effect
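ADP-Glo luminescence measures ADP made by human IP6K1 during a 2 h RT reaction with ATP/IP6 (mix at 1.3 mM/130 uM); top library doses 57.5 and 19.1 uM final.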
HEK293 viab – GF-AFC viability counterscreen for inhibitors of alpha-synuclein gene (SNCA) expression. actives 0.12% (n = 150,000). Potency, µM (top dose mostly 57.1 µM), without a hit: at the highest dose activity change, negative = cytotoxicity, usual class: cytotoxic. AID 1671193, 2021. HEK-293-SNCA-luc viability, GF-AFC fluorescence, 24 h;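 note: potency is the fitted concentration of half-maximal effect; 0% = DMSO-treated cells and -100% = medium-only wells without cells; nearly all actives have a fitted effect of over 30% in size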
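HEK-293-SNCA-luc cells (1500/well) plated 24 h, then exposed 24 h to a dilution series; GF-AFC added 30 min at 37C, fluorescence 405/540 nm; normalised to medium-only and DMSO wells, Hill fit.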
An asterisk follows results filed as active; i = inactive; u = inconclusive; x = no result shown; ! = not active in a repeat; [ ] = remark or other dose. Unless noted, calls come from the whole dose curve; as a rule, active = well fitted curve in the direction sought with a large enough effect; inconclusive = small, poorly fitted or top-dose-only effect, or another doubt; inactive = no such curve, though single readings can be large; an effect the other way counts as inactive or inconclusive.

SMILES	SNCA expr inh	KDM5B inh	IP6K1 inh	HEK293 viab
Cc1ccccc1NC(=O)c1nn(C)c2c1COc1ccccc1-2	x	i	x	x
Cc1ccc(CNC(=O)Nc2cccc(-c3ccc(N4CCOCC4)nn3)c2)cc1	-4.8%	i	-13.0	-1.0%
CC1=C[C@@H](CN2CCN(c3ccccn3)CC2)[C@H](C(C)C)C[C@H]1Cc1nnc(-c2ccc(C)cc2)o1	u	u	-5.6	u
COc1ccc(C(=O)N[C@H]2CO[C@H]3[C@@H]2OC[C@@H]3n2nnnc2Oc2ccc3c(c2)OCO3)cc1	u	35.5µM*	7.1	-21.0%
COCCN1Cc2ccc(Nc3ccc(OC)cc3)nc2C(C)(C(=O)Nc2ccccc2)C1 (centres undefined)	-2.8%	31.6µM*	-9.5	2.4%
N#Cc1cccc(N2CCC3(CC(=O)NC3=O)C2)n1 (centres undefined)	-27.8%	28.2µM*	6.6	3.8%
CNC(=O)CC1COCCN1C(=O)CCCc1nc(-c2cccc(C)c2)no1 (centres undefined)	21.6%	i	13.2	5.5%
Cc1ccc(NC(=O)c2cc3n(n2)CC(c2ccc4c(c2)OCO4)OC3)cc1 (centres undefined)	-4.1%	31.6µM*	-7.9	4.6%
O=c1c2nc(-c3ccc(F)cc3)ccc2ncn1Cc1ccccn1	-19.1%[87.6 µM]	31.6µM*	1.6	-10.6%[87.6 µM]
O=C1CC2(CCN(Cc3ccc(F)cc3)CC2)Oc2ccccc21	9.1%[87.6 µM]	28.2µM*	14.5	-8.0%[87.6 µM]
Cc1nc(-c2ccccc2)n(Cc2nc(-c3ccc(OC(C)C)cc3)oc2C)c(=O)c1CCO	-5.3%	u	-1.7	-2.3%
Cc1ccc(C)c(C(=O)NCc2nnc3c(-c4nc(C5CC5)no4)cccn23)c1	-7.4%	25.1µM*	7.9	4.0%
CCCCCNC(=O)Cc1csc2nc(C)c(-c3cc(C)n(-c4cccc(C)c4C)n3)c(=O)n12	-20.5%	31.6µM*	23.3	-14.2%
CCOC(=O)c1nn(Cc2ccc(OC)cc2)c2c1CN(C(=O)c1cn3ccccc3n1)CC2	-20.0%	i	-3.1	3.3%
CC(C)C1CN(c2cncc(C(=O)N3CCCC3)n2)CCC(=O)N1CC1CC1 (centres undefined)	4.5%	28.2µM*	-1.5	7.8%
Cc1ccc2c(C(=O)N3CCN(CC(C)C)CC3)cc(NC(=O)C3CCC3)cc2n1	-28.1%	22.4µM*	22.9	9.9%
C=C1CC[C@H]2[C@@](C)(CCC[C@@]2(C)C(=O)O)[C@@H]1CCC(C)CCO (some centres undefined)	x	x	19.3	1.8%
CCC(=O)N1CCCCCCNC(=O)[C@@H]2C[C@@H](C(=O)N3CCN(c4ccccn4)CC3)C[C@@H]21	-7.4%	28.2µM*	12.5	-1.5%
CS(=O)(=O)c1cnc(NCCn2ccnc2)nc1C1CCCNC1 (centres undefined)	u	i	-5.6	1.3%
Cc1ccccc1C(=O)N1CC(c2nnc(C(C)C)o2)C2(CCOCC2)C1 (centres undefined)	9.5%	i	15.7	1.3%
COCc1ccc2c(c1)c(OC(C)(C)C(=O)NCC(F)(F)F)nn2Cc1ccccc1	-14.1%[87.6 µM]	u	-7.5	-5.0%[87.6 µM]
Cc1noc(C)c1-c1cc2cc(C(C)C)oc2c(-c2c(C)noc2C)n1	32.6%[87.6 µM]	i	1.9	14.8%[87.6 µM]
O=C(NCc1nnc2n1CCC2)c1ccc2nc(-c3ccc(F)cc3)cn2c1	20.8%	31.6µM*	11.0	6.4%
CC(C)NC(=O)c1nc(-c2ccccc2)c2ccccn12	0.0%[87.6 µM]	i	1.1	7.2%[87.6 µM]
COCC(=O)N(C1CCOCC1)C1CCN(C(=O)Cc2ccsc2)CC1	-19.8%	i	0.2	u
SMILES	SNCA expr inh	KDM5B inh	IP6K1 inh	HEK293 viab
CC(C)(C)C(=O)N1CCN(c2nccc(Nc3ccccc3Cl)n2)CC1	5.5%	x	19.0	9.1%
NC(=O)c1cc(-c2cc(NCc3cccnc3)nc3[nH]ccc23)ccc1F	48.0%	25.1µM*	-2.9	4.0%
CCN(CC)c1ccc(C(=O)NCc2nnc3cc(-c4nc(C5CC5)no4)ccn23)cc1	u	u	6.3	u
Cc1ccc(C)c(NC(=O)CCNC(=O)C2CCCC2)c1	x	i	x	x
CN(C)c1ccc(-c2nnc([C@H]3CCN(CC4CCCCC4)C3)o2)cc1	-3.6%[87.6 µM]	31.6µM*	3.0	0.4%[87.6 µM]
Cc1ccc(-c2nc(C(=O)N3CCN(c4ccccc4C)CC3)no2)cc1	-1.2%	u	3.2	7.3%
Cc1noc(C)c1-c1cc2cc(C(C)C)oc2c(-c2ccc(CO)cc2)n1	6.2%[87.6 µM]	28.2µM*	-8.4	-21.5%[87.6 µM]
COc1ccccc1-n1cc(C(=O)N2CCC3(CCNC(=O)CC3)CC2)cn1	43.7%	i	-10.6	1.9%
O=C(c1ccc(-c2ncc3cnc(-c4ccccc4)cn23)cc1)N1CCc2cccnc21	u	31.6µM*	-4.2	u
COc1cc(-c2nc(-c3c(C)noc3C)cc3c2cc(C)n3C)ccn1	24.7%[87.6 µM]	i	-18.7	-8.2%[87.6 µM]
CC(=O)N1CCC(N2CCOC[C@H]2c2ncc(-c3ccc(C)cc3)[nH]2)CC1	-20.7%[87.6 µM]	i	-1.4	-2.4%[87.6 µM]
COC[C@@H]1CN(C(=O)c2occc2C)C[C@H]1c1ccccn1	-14.5%	i	17.6	-10.8%
CCc1ccc(N2CC(c3noc(-c4ccc(OC)nc4OC)n3)CC2=O)cc1 (centres undefined)	-22.6%	35.5µM*	33.2	12.0%
CCNc1ncc(C(=O)N2CCN(CCCCOC)CC2)cn1	11.2%	25.1µM*	-11.1	1.3%
COc1ccc(CCNC(=O)c2ccc(Cn3ccn4nc5c(c4c3=O)CCCC5)cc2)cc1OC	-7.7%	28.2µM*	3.1	-8.6%
COc1ccccc1C(=O)N1CCC2(CC1)COc1ccccc1C(=O)N2	3.0%	i	16.6	3.6%
Cc1cn2nc(C(=O)Nc3ccc(F)c(F)c3)cc2c(N(C)Cc2ccccc2)n1	-13.5%	31.6µM*	-11.1	14.6%
COCCn1c(C)nnc1-c1cc(-c2ccnc(C)c2)ccn1	-15.9%[87.6 µM]	i	-6.0	-0.5%[87.6 µM]
COc1cc2c(cc1OC)C(C[C@H]1CN(C(=O)c3ccco3)CC[C@H]1CC(=O)O)=NCC2	11.3%	28.2µM*	21.5	21.9%
O=C(NCCc1noc(-c2ccccc2)n1)C1NCCc2[nH]cnc21 (centres undefined)	4.9%	35.5µM*	18.1	-13.6%
CC(C)NC(=O)N1CCN(C(=O)NC2CCCCC2)[C@@H](C(=O)N[C@H](Cc2c[nH]c3ccccc23)C(N)=O)C1	-15.0%	i	1.4	-10.1%
COc1ccc(C2(C(=O)N3CCN(c4ccccn4)CC3)CCOCC2)cc1	1.9%	79.4µM*	-5.7	-1.6%
O=C(c1cc(Br)cn2ccnc12)N1CCOCC1	41.5%[87.6 µM]	28.2µM*!	10.9	10.2%[87.6 µM]
O=C(CN1C(=O)COc2ccc(C(=O)COc3ccccc3Cl)cc21)NC1CCCCC1	-14.3%	i	25.1	u
CCOc1ccccc1-c1nc(Cn2nnc(C(=O)Nc3ccc4c(c3)OCCO4)c2N)c(C)o1	x	i	x	x
Cc1noc(C)c1-c1cc2c(cc(C)n2C)c(-c2ccccc2)n1	4.2%[87.6 µM]	i	-14.8	7.7%[87.6 µM]
Cc1cc2ccccc2n1CCC(=O)N1CC[C@@](C)(O)[C@@H](O)C1	-0.3%	u	13.1	-0.8%
CC(C)NC(=O)C1CCN(C(=O)c2ncn3c2COC(c2ccccc2)C3)CC1 (centres undefined)	61.0%	i	-4.3	7.4%
O=C(Nc1ccc(Cl)cc1)c1ccc2c(c1)n(Cc1ccccc1)c(=O)c1ccnn12	120.4%	20µM*	-5.7	-13.7%
